Source: PubChem BioAssay (NCATS)
Results filed as inconclusive are left out. Where a call stands in place of a potency, no number is given. The source made the active and inactive calls. Calls come from the whole dose curve; as a rule, active = well fitted inhibition curve with a large enough effect; inconclusive = small, poorly fitted or top-dose-only effect, or effect the other way; inactive = flat fitted curve, though single readings scatter.

Biological target: D(1A) dopamine receptor (Homo sapiens) (UniProt P21728)
Test: HTS Assay for Allosteric Agonists of the Human D1 Dopamine Receptor: Primary Screen for Antagonists (AID 488983); note: nearly all actives have a fitted effect of over 65% in size
Conditions: D1 receptor cell assay, antagonist mode, qHTS titration; series mostly up to 41.8 µM
From the text: Dopamine receptors (DARs) are involved in the etiology and/or therapy of a number of neuropsychiatric and endocrine disorders. For instance, all receptor-based antiparkinsonian drugs work via stimulating the […] DAR subtype whereas all FDA-approved antipsychotic agents are antagonists of this receptor. […] There are three different types of allosteric modulators that we are seeking, two of which will stimulate or augment receptor signaling, allosteric agonists and potentiators, while the third, allosteric antagonists, will attenuate receptor signaling. The present primary screening assay measures compound agonism by tracking calcium flux in a […], inducible Hek293 Trex D1 cell line.
Freshly passaged cells are plated in 1536 well black, clear bottom plates at a density of 4000 cells/well in 3 ul of complete media containing 1x tetracycline inducer. After an overnight incubation at 30 C in 5% CO2, cells are loaded with 2 ul of the no wash Calcium Assay Kit (ABD Bioquest) and incubated at room temperature for 30 to 90 minutes. A 10 cycle (1 second/cycle) baseline measurement is taken and then the FDSS online 1536 pintool delivers 23 nl of compound library (as well as dopamine controls) to the plate. The plate is measured for kinetically at 1 cycle/sec for 180 seconds and is considered to be the agonist portion of the assay (eg, compounds which activate a positive calcium response during this portion are flagged as potential agonists). Following the 180 second read, 1 ul of an EC80 of dopamine is delivered by an onboard pipette head. Measurements are taken kinetically for an additional 180 seconds.
Potency is the fitted concentration of half-maximal effect.

Sequence of D(1A) dopamine receptor (Homo sapiens) (P21728 whole entry, looked up): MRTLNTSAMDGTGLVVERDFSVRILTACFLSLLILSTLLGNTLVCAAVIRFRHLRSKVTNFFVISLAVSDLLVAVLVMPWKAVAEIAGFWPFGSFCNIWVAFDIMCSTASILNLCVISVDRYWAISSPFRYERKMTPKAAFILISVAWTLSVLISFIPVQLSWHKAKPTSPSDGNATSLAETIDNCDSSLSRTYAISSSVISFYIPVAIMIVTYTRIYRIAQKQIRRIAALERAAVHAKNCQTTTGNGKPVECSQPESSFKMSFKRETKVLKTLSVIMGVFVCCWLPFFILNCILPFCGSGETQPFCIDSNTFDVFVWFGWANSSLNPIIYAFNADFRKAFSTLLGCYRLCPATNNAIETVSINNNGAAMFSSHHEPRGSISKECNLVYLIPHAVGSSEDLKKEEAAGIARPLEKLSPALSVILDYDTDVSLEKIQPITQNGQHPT

Row | SMILES | Potency
1 | CC1(C)CCC(NC(=O)[C@@H](N)CCC(=O)O)CC1 | inactive
2 | O=C1CCC(c2ccc(-n3ccnc3)cc2)=NN1 | inactive
3 | CCCn1c(=O)[nH]c(=O)c2[nH]cnc21 | inactive
4 | N[C@H](CO)C(=O)O | inactive
5 | CN1C2CCC1CC(OC(=O)c1c[nH]c3ccccc13)C2 (configuration not stated) | inactive
6 | CCCC1O[C@@H]2C[C@H]3[C@@H]4CCC5=CC(=O)C=C[C@]5(C)[C@H]4[C@@H](O)C[C@]3(C)[C@]2(C(=O)CO)O1 (some centres not stated) | inactive
7 | CC(=O)O[C@H]1C[C@@H]2CC[C@@H]3[C@H](CC[C@@]4(C)[C@H]3C[C@H]([N+]3(C)CCCCC3)[C@@H]4OC(C)=O)[C@@]2(C)C[C@@H]1[N+]1(C)CCCCC1 | inactive
8 | C[C@@H]1C(=O)NC2=Nc3cccc(Cl)c3CN21 | inactive
9 | O=C(O)c1cc2cc(Cc3cccnc3)ccc2o1 | inactive
10 | CC(C)COC(=O)OCN1C(=O)CN(CCN2CC(=O)N(COC(=O)OCC(C)C)C(=O)C2)CC1=O | inactive
11 | N[C@@H](Cc1cnc[nH]1)C(=O)O | inactive
12 | C1CCc2nnnn2CC1 | inactive
13 | Nc1cc(Cl)c(NC2=NCCN2)c(Cl)c1 | inactive
14 | CCC(NC(C)C)C(O)c1ccc(O)c(O)c1 (configuration not stated) | inactive
15 | COc1cc(NS(C)(=O)=O)ccc1Nc1c2ccccc2nc2ccccc12 | 1.12 µM (active)
16 | CC(CCc1ccccc1)NCC(O)c1ccc(O)c(C(N)=O)c1 (configuration not stated) | inactive
17 | C[C@]12CC[C@@H]3c4ccc(O)cc4CC[C@H]3[C@@H]1CC[C@@H]2O | inactive
18 | COc1cc2c(cc1O)CC[C@@H]1[C@@H]2CC[C@]2(C)[C@@H](O)CC[C@@H]12 | inactive
19 | CC[C@H](C)C(=O)O[C@H]1CCC=C2C=C[C@H](C)[C@H](CC[C@@H]3C[C@@H](O)CC(=O)O3)[C@H]21 | inactive
20 | Oc1ccc(O)cc1 | inactive
21 | C[N+]1(CCCCC[N+]2(C)CCCC2)CCCC1 | inactive
22 | COC(=O)[C@H]1[C@H]2C[C@H]3c4[nH]c5ccccc5c4CCN3C[C@H]2CC[C@@H]1O | inactive
